# Data: PubChem BioAssay (EPA / NIEHS)
# The source made the active and inactive calls. Rule for the calls: active = hit-call score of the fitted dose curve at least 0.9, where 1 is the maximum; inactive = score below 0.9.
# Read-out: CYP2C8 (gene 1558)
# Assay: LTEA_HepaRG_CYP2C8: Life Technologies and Expression Analysis (LTEA) Assay for CYP2C8 using HepaRG (AID 2283483)
# Details: mRNA level, 48 h; actives raise or lower the signal
# Summary of the method: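 Differentiated HepaRG cells in serum-free induction medium exposed 48 h in duplicate to 8 half-log concentrations from 100 uM in 0.5% DMSO. CYP2C8 mRNA by qRT-PCR normalized to ACTB, GAPDH, POLR2A; bidirectional fit versus DMSO.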
SMILES,outcome,AC50
O=C(O)C1C(C(=O)O)C2(Cl)C(Cl)=C(Cl)C1(Cl)C2(Cl)Cl (stereo not given),inactive,–
CN(C)C(=O)Cl,inactive,–
ClC(Cl)(Cl)c1ccccc1,inactive,–
ClC(Cl)c1ccccc1,inactive,–
O=P1(N(CCCl)CCCl)NCCCO1 (stereo not given),inactive,–
CC(Cl)(Cl)C(=O)O,inactive,–
CCCCc1ccccc1,inactive,–
O=C(O)C(Cl)Cl,inactive,–
Nc1ccc2ccccc2c1,inactive,–
CCCN(CCC)c1c([N+](=O)[O-])cc(C(C)C)cc1[N+](=O)[O-],–,13.2 µM (active)
Nc1cc2c3c(c1)C(c1ccccc1)=N[C@@H](NC(=O)c1cccnc1)C(=O)N3CC2,inactive,–
CCOS(=O)(=O)OCC,inactive,–
CCNc1nc(Cl)nc(NC(C)(C)C)n1,–,2.37 µM (active)
c1ccc(OP(Oc2ccccc2)Oc2ccccc2)cc1,inactive,–
CSC(C)(C)C=NO,inactive,–
COCCOCCO,inactive,–
CCCCN(CCCC)SN(C)C(=O)Oc1cccc2c1OC(C)(C)C2,inactive,–
c1nc[nH]n1,inactive,–
c1cc2c3c(cccc3c1)CC2,inactive,–
CCC(C)(C)c1ccc(O)cc1,inactive,–
[N-]=[N+]=[N-],–,79.9 µM (active)

# Read-out: CYP2C9 (gene 1559)
# Assay: LTEA_HepaRG_CYP2C9: Life Technologies and Expression Analysis (LTEA) Assay for CYP2C9 using HepaRG (AID 2283484)
# Details: mRNA level, 48 h; actives raise or lower the signal
# Summary of the method: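 Differentiated human HepaRG cells in serum-free induction medium were exposed 48 h to chemicals in 8-point half-log series from 100 uM (0.5% DMSO), in duplicate. CYP2C9 mRNA was measured by qRT-PCR, normalized to ACTB/GAPDH/POLR2A, with bidirectional fitting versus DMSO.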
SMILES,outcome,AC50
O=C(O)C1C(C(=O)O)C2(Cl)C(Cl)=C(Cl)C1(Cl)C2(Cl)Cl (stereo not given),inactive,–
CN(C)C(=O)Cl,inactive,–
ClC(Cl)(Cl)c1ccccc1,inactive,–
ClC(Cl)c1ccccc1,inactive,–
O=P1(N(CCCl)CCCl)NCCCO1 (stereo not given),inactive,–
CC(Cl)(Cl)C(=O)O,inactive,–
CCCCc1ccccc1,inactive,–
O=C(O)C(Cl)Cl,inactive,–
Nc1ccc2ccccc2c1,inactive,–
CCCN(CCC)c1c([N+](=O)[O-])cc(C(C)C)cc1[N+](=O)[O-],–,12.7 µM (active)
Nc1cc2c3c(c1)C(c1ccccc1)=N[C@@H](NC(=O)c1cccnc1)C(=O)N3CC2,inactive,–
CCOS(=O)(=O)OCC,inactive,–
CCNc1nc(Cl)nc(NC(C)(C)C)n1,inactive,–
c1ccc(OP(Oc2ccccc2)Oc2ccccc2)cc1,inactive,–
CSC(C)(C)C=NO,inactive,–
COCCOCCO,inactive,–
CCCCN(CCCC)SN(C)C(=O)Oc1cccc2c1OC(C)(C)C2,inactive,–
c1nc[nH]n1,inactive,–
c1cc2c3c(cccc3c1)CC2,inactive,–
CCC(C)(C)c1ccc(O)cc1,inactive,–
[N-]=[N+]=[N-],–,78.6 µM (active)

# Read-out: CYP2E1 (gene 1571)
# Assay: LTEA_HepaRG_CYP2E1: Life Technologies and Expression Analysis (LTEA) Assay for CYP2E1 using HepaRG (AID 2283485)
# Details: mRNA level, 48 h; actives raise or lower the signal
# Summary of the method: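 HepaRG cells in serum-free induction medium exposed 48 h to test chemicals, 8 half-log concentrations up to 100 uM in 0.5% DMSO, duplicate. CYP2E1 mRNA by qRT-PCR, normalized to ACTB, GAPDH, POLR2A; bidirectional fit versus DMSO.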
SMILES,outcome,AC50
O=C(O)C1C(C(=O)O)C2(Cl)C(Cl)=C(Cl)C1(Cl)C2(Cl)Cl (stereo not given),inactive,–
CN(C)C(=O)Cl,inactive,–
ClC(Cl)(Cl)c1ccccc1,inactive,–
ClC(Cl)c1ccccc1,inactive,–
O=P1(N(CCCl)CCCl)NCCCO1 (stereo not given),inactive,–
CC(Cl)(Cl)C(=O)O,inactive,–
CCCCc1ccccc1,inactive,–
O=C(O)C(Cl)Cl,inactive,–
Nc1ccc2ccccc2c1,–,33.8 µM (active)
CCCN(CCC)c1c([N+](=O)[O-])cc(C(C)C)cc1[N+](=O)[O-],–,67 µM (active)
Nc1cc2c3c(c1)C(c1ccccc1)=N[C@@H](NC(=O)c1cccnc1)C(=O)N3CC2,–,12.2 µM (active)
CCOS(=O)(=O)OCC,inactive,–
CCNc1nc(Cl)nc(NC(C)(C)C)n1,–,26.6 µM (active)
c1ccc(OP(Oc2ccccc2)Oc2ccccc2)cc1,inactive,–
CSC(C)(C)C=NO,inactive,–
COCCOCCO,inactive,–
CCCCN(CCCC)SN(C)C(=O)Oc1cccc2c1OC(C)(C)C2,–,41.5 µM (active)
c1nc[nH]n1,inactive,–
c1cc2c3c(cccc3c1)CC2,–,0.391 µM (active)
CCC(C)(C)c1ccc(O)cc1,inactive,–
[N-]=[N+]=[N-],–,67.1 µM (active)

# Read-out: CYP4A11 (gene 1579)
# Assay: LTEA_HepaRG_CYP4A11: Life Technologies and Expression Analysis (LTEA) Assay for CYP4A11 using HepaRG (AID 2283486)
# Details: mRNA level, 48 h; actives raise or lower the signal
# Summary of the method: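 CYP4A11 transcript levels were quantified by TaqMan qRT-PCR after HepaRG human liver cells were treated for 48 hours with test chemicals (top 100 uM, half-log dilutions, 0.5% DMSO). Gain or loss of signal was fitted relative to DMSO.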
SMILES,outcome,AC50
O=C(O)C1C(C(=O)O)C2(Cl)C(Cl)=C(Cl)C1(Cl)C2(Cl)Cl (stereo not given),inactive,–
CN(C)C(=O)Cl,inactive,–
ClC(Cl)(Cl)c1ccccc1,inactive,–
ClC(Cl)c1ccccc1,inactive,–
O=P1(N(CCCl)CCCl)NCCCO1 (stereo not given),inactive,–
CC(Cl)(Cl)C(=O)O,inactive,–
CCCCc1ccccc1,inactive,–
O=C(O)C(Cl)Cl,inactive,–
Nc1ccc2ccccc2c1,inactive,–
CCCN(CCC)c1c([N+](=O)[O-])cc(C(C)C)cc1[N+](=O)[O-],–,81.2 µM (active)
Nc1cc2c3c(c1)C(c1ccccc1)=N[C@@H](NC(=O)c1cccnc1)C(=O)N3CC2,–,50 µM (active)
CCOS(=O)(=O)OCC,inactive,–
CCNc1nc(Cl)nc(NC(C)(C)C)n1,–,9.92 µM (active)
c1ccc(OP(Oc2ccccc2)Oc2ccccc2)cc1,inactive,–
CSC(C)(C)C=NO,inactive,–
COCCOCCO,inactive,–
CCCCN(CCCC)SN(C)C(=O)Oc1cccc2c1OC(C)(C)C2,inactive,–
c1nc[nH]n1,inactive,–
c1cc2c3c(cccc3c1)CC2,inactive,–
CCC(C)(C)c1ccc(O)cc1,inactive,–
[N-]=[N+]=[N-],–,70.6 µM (active)

# Read-out: DNA damage-inducible transcript 3 (DDIT3), DDIT3 (gene 1649)
# Assay: LTEA_HepaRG_DDIT3: Life Technologies and Expression Analysis (LTEA) Assay for DNA damage-inducible transcript 3 (DDIT3) using HepaRG (AID 2283488)
# Details: mRNA level, 48 h; actives raise or lower the signal
# Summary of the method: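 Differentiated human HepaRG cells in serum-free induction medium were exposed in duplicate for 48 h to 8 concentrations (top 100 uM, half-log steps, 0.5% DMSO). DDIT3 mRNA measured by TaqMan qRT-PCR, normalized to ACTB/GAPDH/POLR2A; bidirectional fit versus DMSO.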
SMILES,outcome,AC50
O=C(O)C1C(C(=O)O)C2(Cl)C(Cl)=C(Cl)C1(Cl)C2(Cl)Cl (stereo not given),inactive,–
CN(C)C(=O)Cl,inactive,–
ClC(Cl)(Cl)c1ccccc1,inactive,–
ClC(Cl)c1ccccc1,inactive,–
O=P1(N(CCCl)CCCl)NCCCO1 (stereo not given),inactive,–
CC(Cl)(Cl)C(=O)O,inactive,–
CCCCc1ccccc1,inactive,–
O=C(O)C(Cl)Cl,inactive,–
Nc1ccc2ccccc2c1,inactive,–
CCCN(CCC)c1c([N+](=O)[O-])cc(C(C)C)cc1[N+](=O)[O-],inactive,–
Nc1cc2c3c(c1)C(c1ccccc1)=N[C@@H](NC(=O)c1cccnc1)C(=O)N3CC2,inactive,–
CCOS(=O)(=O)OCC,inactive,–
CCNc1nc(Cl)nc(NC(C)(C)C)n1,inactive,–
c1ccc(OP(Oc2ccccc2)Oc2ccccc2)cc1,inactive,–
CSC(C)(C)C=NO,inactive,–
COCCOCCO,inactive,–
CCCCN(CCCC)SN(C)C(=O)Oc1cccc2c1OC(C)(C)C2,inactive,–
c1nc[nH]n1,inactive,–
c1cc2c3c(cccc3c1)CC2,inactive,–
CCC(C)(C)c1ccc(O)cc1,inactive,–
[N-]=[N+]=[N-],–,76.4 µM (active)
